This is a sample that favours compounds with a hit; in the whole collection about 2.8% have one here.
proKLK7 act: proKLK7 zymogen activators, primary screen, biochemical, fluorescence intensity; activation, % at 7 µM; AID 652039, 2013; 370,000 compounds, 0.9% hits; purified proKLK7, EDANS-DABCYL substrate fluorescence; 100% is mature enzyme control, 0% vehicle;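 active = activation above the mean of all tested compounds plus 3 SD, computed per campaign excluding outliers beyond control limits, cut at about 13% in these data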
PG9 Ab binder: binders of HIV-1 gp120 antibody PG9, primary screen, biochemical, TR-FRET. HIV-1 gp120 / PG9 antibody interaction. TR-FRET gp120-PG9 antibody binding. inhibition, % at 6.7 µM. 360,000 compounds, 0.43% hits; in the data active = inhibition above about 8.5%
Rev-erbA mod: modulators of Rev-erb alpha DNA binding, primary screen, biochemical, FITC-DNA, fluorescence polarization, uHTS | Nuclear receptor subfamily 1 group D member 1 (Homo sapiens), P20393 | Rev-erbα–FITC-DNA binding, 90 min | activity, % at 10 µM | 370,000 compounds, 0.79% hits | AID 1259318, 2017;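 active = activity above about 14%, limit read from the data; passing the limit was not always enough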;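 also: 0% = DMSO wells with 35 nM protein and 100% = DMSO wells with 750 nM protein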
JMJD2C inh: inhibitors of GASC-1 histone demethylase, primary screen, biochemical, fluorescence, DELFIA europium | Lysine-specific demethylase 4C (Homo sapiens), Q9H3R0 | GST-JMJD2C(1-420) H3K9me3 demethylation | inhibition, % at 2.35 µM | 330,000 compounds, 0.069% hits;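 active = more than half of a compound's replicate wells show inhibition beyond 50%, single wells judged on their own value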;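 also: signal counts dimethyl H3K9 product captured on neutravidin plate; 0% = median of DMSO wells and 100% = 0.3 times that DMSO median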
PP1 inh: PP1-alpha phosphatase inhibitors, primary screen, counter-screen for PP5 inhibitor project, biochemical, fluorescence, OMFP substrate, single point. Serine/threonine-protein phosphatase PP1-alpha catalytic subunit (Homo sapiens), P62136. purified PP1alpha. AID 2235, 2010. inhibition, % at 6.7 µM. 320,000 compounds, 0.9% hits;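 active = inhibition above the mean inhibition of all tested compounds plus 3 SD, computed separately for each screening campaign, cut at about 15% in these data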
PP5 primary: PP5 phosphatase inhibitors, primary screen, biochemical, fluorescence. Serine/threonine-protein phosphatase 5 (Homo sapiens), P53041. purified PP5c, OMFP substrate fluorescence. inhibition, % at 6.7 µM. 320,000 compounds, 0.18% hits. AID 1987, 2009;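 active = inhibition above the campaign's mean inhibition across all tested compounds plus 3 SD, cut at about 9.5% in these data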;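 also: 0% = DMSO only and 100% = 100 µM cantharidin control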
Target sequence (P53041 whole entry, looked up): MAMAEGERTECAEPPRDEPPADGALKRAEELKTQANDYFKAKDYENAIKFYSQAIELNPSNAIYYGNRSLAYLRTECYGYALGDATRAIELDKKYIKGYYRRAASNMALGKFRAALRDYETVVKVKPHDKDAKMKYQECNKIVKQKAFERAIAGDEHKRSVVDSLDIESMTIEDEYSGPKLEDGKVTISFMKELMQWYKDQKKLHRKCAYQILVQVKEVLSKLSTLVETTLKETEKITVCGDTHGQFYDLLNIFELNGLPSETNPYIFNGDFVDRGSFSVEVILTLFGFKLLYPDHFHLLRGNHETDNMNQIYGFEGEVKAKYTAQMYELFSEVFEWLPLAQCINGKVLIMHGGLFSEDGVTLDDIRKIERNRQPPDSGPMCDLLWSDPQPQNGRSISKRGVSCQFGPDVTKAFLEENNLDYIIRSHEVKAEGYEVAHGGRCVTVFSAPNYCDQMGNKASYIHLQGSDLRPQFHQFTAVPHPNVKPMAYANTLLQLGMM
KLK7 act conf: proKLK7 zymogen activators, confirmation, biochemical, fluorescence intensity, triplicate; shares compounds with proKLK7 act; purified proKLK7, EDANS-DABCYL substrate fluorescence; scaled: vehicle 0, mature enzyme 100; activation, % at 7 µM; 3,200 compounds, 68% hits; AID 686949, 2013;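 active = activation, as change over the incubation, above the mean of all tested compounds plus 3 SD, cut at about 13% in these data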
EDANS interfere: EDANS-DABCYL substrate optical interference, artefact control for kallikrein-7 zymogen activator project, biochemical, fluorescence intensity, high throughput. activation, % at 7 µM. no enzyme, 4 h; solvent 0%, active enzyme control 100%. 3,200 compounds, 80% hits. shares compounds with proKLK7 act;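 active = activation above the all-compound mean plus 3 SD, ignoring values outside control-based bounds, cut at about 4.8% in these data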;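 also: value is the 4 h activation minus the activation read at time zero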
* = called active by the depositor; . = no result given.

SMILES	proKLK7 act	PG9 Ab binder	Rev-erbA mod	JMJD2C inh	PP1 inh	PP5 primary	KLK7 act conf	EDANS interfere
Cc1ccc2nc3c(cc(C#N)c(=O)n3-c3nccs3)c(=O)n2c1	25.2*	-0.5	-0.6	6.1	0.0	2.6	61.3*	73.3*
Cc1ccc2[nH]c(=O)c3cc(C(=O)NCCC(C)C)sc3c2c1	-1.9	-0.7	-2.8	1.6	.	.	.	.
O=C(Nc1ccc2c(c1)OCO2)C(c1ccc(Cl)cc1)N1CCC2(CC1)OCCO2 (centres undefined)	18.3*	-1.8	-0.5	14.1	2.8	3.7	0.3	-1.2
CC(C)C1NC2(C(=O)c3ccccc3C2=O)C2C(=O)N(c3ccc(F)cc3)C(=O)C12 (centres undefined)	20.3*	-1.8	-4.2	-3.2	-0.7	-0.2	0.9	-0.7
CNC(=O)c1ccc(-c2ccc(OC)cc2)s1	50.3*	-1.4	-1.6	-1.6	-3.5	3.9	55.9*	65.5*
Cn1c(=O)c2c(C(=O)O)cc(-c3ccccc3)nc2n(Cc2ccccc2)c1=O	37.5*	1.7	-3.0	2.9	2.0	0.8	58.8*	65.3*
Cc1ccc(-c2cc(C(=O)N3CC(C)OC(C)C3)c3ccccc3n2)o1 (centres undefined)	46.2*	2.6	-10.7	4.6	-3.7	0.8	64.8*	66.4*
CC(=O)OC[C@H]1O[C@@H](Oc2cc3ccc(=O)oc3cc2OC(C)=O)[C@H](OC(C)=O)[C@@H](OC(C)=O)[C@@H]1OC(C)=O	79.6*	-1.0	-15.1	.	.	.	78.7*	77.5*
CCN1CCN(c2cc(C)c3cc(NC(=O)c4cc(OC)cc(OC)c4)ccc3n2)CC1	0.5	0.5	9.3	-2.0	-1.0	1.7	.	.
COc1ccc2c(c1)c1ncn(CCN3CCNCC3)c(=O)c1n2C	25.2*	1.7	-0.9	-2.1	2.3	3.0	17.8*	16.9*
CCN(CCCn1c(=S)[nH]c2ccc(N3CCOCC3)cc2c1=O)c1ccccc1	-20.2	-1.8	0.6	-8.8	13.8	0.6	.	.
CN1C(=O)C2C(c3ccc(N(C)C)cc3)=NN(Cc3ccccc3)C2C1=O (centres undefined)	23.6*	-0.1	1.3	2.2	-2.3	2.8	23.9*	31.5*
COC(=O)[C@]12C[C@H](CC(=O)NCCCN3CCCC3=O)C(=O)N(Cc3ccco3)C1=C[C@H](COCc1ccccc1)O[C@@H]2C	-0.5	.	1.0	.	.	.	.	.
CCOC(=O)c1cnc(Cc2ccccc2)[nH]c1=O	0.3	-0.4	-1.1	46.4	-2.2	1.6	.	.
O=C(Cn1nnc(-c2ccc(Cl)cc2)n1)NCc1ccco1	-0.1	-1.0	-2.6	-3.4	1.2	0.5	.	.
CN1CCN(C(=O)c2ccc(-c3cnc4cccnn34)cc2)CC1	67.5*	-0.3	2.6	.	.	.	69.4*	70.3*
Cc1ccc2nc(NCC(N)=O)nc(-c3ccccc3)c2c1	29.9*	-1.1	-5.8	2.2	-6.3	0.3	22.0*	33.6*
CCOC(=O)N1CCC(N2CCCC(C(=O)c3ccc4cc(OC)ccc4c3)C2)CC1 (centres undefined)	68.9*	-0.5	-1.5	-1.1	0.7	0.8	-29.5	-45.2
CCOC(=O)c1sc(NC(=O)c2ccccc2)cc1C	16.4*	-1.5	1.5	-2.3	0.5	4.6	-1.4	-1.1
COc1cccc(C2=CC(c3ccc(OC)c(OC)c3OC)n3nnnc3N2)c1 (centres undefined)	6.2	-1.1	-6.2	3.4	0.0	-2.1	.	.
CSc1ccc(-c2cc(=O)c3ccccc3o2)cc1	65.6*	0.7	-0.4	-2.7	-1.2	1.4	67.6*	75.9*
Cc1cc(C2C(C#N)=C(N)OC3=C2C(=O)CCC3)c(C)s1 (centres undefined)	-0.6	-1.3	-4.5	24.2	4.5	-1.1	.	.
CCCCc1cc(=O)oc2cc(O)ccc12	56.0*	0.6	-3.0	1.0	1.8	3.1	79.1*	78.5*
